Screens as filed in PubChem.
KAT2A inh – inhibitors of human GCN5L2 histone acetyltransferase | Q92830 | Potency, µM (titrated, usually from 58.9 µM), for the others: top-dose activity change, negative = inhibition, actives largely listed as inhibitors | GCN5L2 HAT assay, ThioGlo1 CoA-SH fluorescence | hit rate 0.21% among 390,000; note: potency is the fitted concentration of half-maximal effect; % is set by controls: 0 for no effect and ±100 for the full control effect
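Free CoA generated was detected with ThioGlo1 (50uM) fluorescence at Ex340nm/Em540nm, read immediately and after 20 min at room temperature. Enzyme, 20 nM in HEPES pH 7.5 buffer, saw compounds 15 min before adding 75uM H3(1-25) peptide and 70uM acetyl-CoA.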
PLK1 PBD block – inhibitors of human PLK1 polo-box domain binding; Potency, µM, for inactives: max response, negative = inhibition, most hits filed as inhibitors; hit rate 2.8% among 360,000; AID 720504; Plk1 PBD binding of FITC phosphopeptide, fluorescence polarization; P53350; note: potency is the fitted concentration of half-maximal effect; series mostly up to about 57 µM; % is set by controls: 0 for no effect and ±100 for the full control effect; nearly all actives have a fitted effect of over 65% in size
Rango release inh – prevents RanGTP from dissociating the Rango-importin beta complex; O95149+P62826; Biochemical FRET Rango-importin beta, RanGTP-induced dissociation; Potency, µM (titrated, usually from 46.1 µM), without a hit: top-dose activity change, negative = inhibition; hit rate 0.071% among 340,000; calls by dose curve; note: potency is the fitted concentration of half-maximal effect; % of control where 0% means no effect; nearly all actives have a fitted effect of over 45% in size
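Rango FRET biosensor (snurportin-1 IBB flanked by N-terminal EYFP and C-terminal CFP10) at 0.1 uM, with 0.25 uM importin beta in PBS, 1mM DTT, 0.02% Tween-20, 0.1% BSA. 0.6 uM Ran, 2mM GTP and 0.2 uM RCC1 were then added for 45 min at room temperature. Inhibition read as loss of FRET rise.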
Rango complex inh – prevents formation of the Rango-importin beta complex. Q14974. Potency, µM (series often up to 92.2 µM), for the others: top-dose inhibition of complex formation. hit rate 0.031% among 340,000. AID 540263. Rango CFP/YFP FRET sensor + importin beta, 45 min; calls by dose curve;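 note: potency is the fitted concentration of half-maximal effect; 0% = DMSO wells and 100% = buffer wells lacking importin beta; nearly all actives have a fitted effect of over 15% in size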
Target sequence (Q14974 whole entry, looked up): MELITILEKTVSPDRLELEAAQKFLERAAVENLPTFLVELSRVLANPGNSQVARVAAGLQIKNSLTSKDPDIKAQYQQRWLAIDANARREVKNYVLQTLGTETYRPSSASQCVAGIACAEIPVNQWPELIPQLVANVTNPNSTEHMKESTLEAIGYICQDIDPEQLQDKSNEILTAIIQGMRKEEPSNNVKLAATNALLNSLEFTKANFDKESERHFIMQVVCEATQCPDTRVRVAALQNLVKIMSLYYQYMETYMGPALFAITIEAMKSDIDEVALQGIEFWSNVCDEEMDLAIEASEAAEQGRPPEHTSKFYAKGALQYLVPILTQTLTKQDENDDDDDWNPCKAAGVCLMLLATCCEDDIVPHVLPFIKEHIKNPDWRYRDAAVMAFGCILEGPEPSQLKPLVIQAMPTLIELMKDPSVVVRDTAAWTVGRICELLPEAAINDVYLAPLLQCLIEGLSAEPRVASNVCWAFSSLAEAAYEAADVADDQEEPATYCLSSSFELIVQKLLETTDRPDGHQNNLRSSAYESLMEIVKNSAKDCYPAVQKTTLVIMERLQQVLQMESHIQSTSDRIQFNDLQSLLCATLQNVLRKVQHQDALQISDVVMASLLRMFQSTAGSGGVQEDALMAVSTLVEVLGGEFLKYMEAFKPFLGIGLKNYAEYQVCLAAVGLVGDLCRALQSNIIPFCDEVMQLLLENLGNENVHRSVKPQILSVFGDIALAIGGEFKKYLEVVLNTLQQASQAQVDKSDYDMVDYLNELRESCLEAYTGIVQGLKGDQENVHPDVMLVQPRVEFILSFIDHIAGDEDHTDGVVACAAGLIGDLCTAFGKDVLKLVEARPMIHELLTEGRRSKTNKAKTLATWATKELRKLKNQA
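FRET biosensor Rango (snurportin 1 IBB between N-terminal EYFP and C-terminal Cerulean), 50 nM in PBS/1 mM DTT/0.02% Tween-20/0.1% BSA, preincubated 5 min RT with compound; 0.125 microM importin beta added, 45 min RT, CFP/YFP FRET ratio read.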
PI5P4K alpha inh – inhibitors of human PI5P4K alpha. hit rate 1.2% among 330,000. AID 652105. max response, %. P48426. PI5P4Kalpha enzyme, ADP-Glo luminescence, 60 min; active compounds read low; active = max response of -50% or lower; inconclusive = between -30% and -50%; inactive = -30% or higher; note: value at the top dose of about 77 µM; % is set by controls: 0 for no effect and ±100 for the full control effect
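Single end-point luminescence (ADP-Glo) quantified ADP from PI5P4Kalpha turnover; ATP 5 microM final, 1 h at RT, 0.1% CHAPS and 0.28 mM EGTA in HEPES pH 7.4.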
VDR inhibitor – blocks the human vitamin D receptor. Potency, µM, without a hit: max response, negative = inhibition, actives largely listed as inhibitors. P11473. hit rate 0.93% among 400,000. VDR-SRC2-3 peptide fluorescence polarization, 2 h; note: potency is the fitted concentration of half-maximal effect; % is set by controls: 0 for no effect and ±100 for the full control effect
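Reagent solutions, kept cold and dark, are dispensed first; compounds are then pinned in at 23 nl, plates briefly spun, and incubated 2 h at ambient temperature. Inhibition of VDR–SRC2-3 peptide binding is read by fluorescence polarization.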
Active calls of the source: *; ? = inconclusive; / = no result given; ! = not confirmed by another sample. Hits are enriched below; roughly 3.6% of the tested compounds scored in any of these assays. Unless noted, calls come from the whole dose curve; as a rule, active = well fitted curve in the direction sought with a large enough effect; inconclusive = small, poorly fitted or top-dose-only effect, or another doubt; inactive = no such curve, though single readings can be large; an effect the other way counts as inactive or inconclusive.

SMILES | KAT2A inh | PLK1 PBD block | Rango release inh | Rango complex inh | PI5P4K alpha inh | VDR inhibitor
CCOC(=O)c1c(NC(C)=O)c2c3c(sc2n1Cc1nc(-c2ccccc2OCC)oc1C)CCCC3 | -6% | / | / | / | / | -14%
Cc1csc2nc(CSc3ccc(Cl)cc3)cn12 | -3% | 6.7µM* | 8% | 1% | -13 | ?
COc1ccc(NC(=O)NC(C)c2c(-n3cccc3)sc3c2CCN(C)C3)c(OC)c1 (stereo unspecified) | -1% | / | / | / | / | -6%
O=C(COC(=O)C1CC(=O)N(Cc2ccco2)C1)c1ccc(OC(=O)c2ccco2)cc1 (stereo unspecified) | ? | ? | -2% | -2% | -63* | ?
O=C(c1ccccc1)N1CCCC(C(=O)N2CCN(c3ccccc3)CC2)C1 (stereo unspecified) | 0% | 27µM* | -1% | -3% | -13 | ?
CCC1CCCCN1C(=O)c1ccc2c(c1)N(Cc1cccc(Cl)c1)C(=O)c1ccccc1S2(=O)=O (stereo unspecified) | -5% | / | / | / | / | 8%
O=C(CCN1C(=O)/C(=C\C=C\c2ccccc2)SC1=S)Nc1ccc(C(=O)O)cc1 | ? | 24µM* | -9% | ? | ? | ?
CSc1nc(SCC(=O)O)c2sc3nc(-c4ccccc4)c4c(c3c2n1)CCC4 | ? | 12µM* | -20% | 0% | -17 | -12%
Cc1ccc(Oc2nc3ccccn3c(=O)c2/C=C(\C#N)c2nc3ccccc3s2)c(C)c1 | 3% | / | / | / | / | ?
O=C(CSc1cccc[n+]1[O-])c1cc2ccccc2o1 | -15% | 27µM* | -8% | -2% | 0 | -3%
O=C(c1ccccc1F)N1CCOCC1 | -1% | -5% | 32% | -1% | -11 | -1%
COc1ccc(-n2c(SCC(=O)Nc3cc(C(=O)O)ccc3C)nc3ccccc3c2=O)cc1Cl | -1% | -6% | -9% | 0% | -64* | 6%
COc1ccc(NC(=O)C(CC(=O)O)C(C)c2ccccc2)cc1 (stereo unspecified) | -11% | 9.5µM* | 5% | 1% | -10 | ?
CCCc1cc2c(-c3ccccc3)cc(=O)oc2cc1OCc1ccc(C(=O)O)o1 | ? | 24µM* | -21% | 6% | -23 | -24%
CCOc1cc(C(=O)Nc2cc(C)ccn2)cc(OCC)c1OCC | -4% | -5% | -12% | -2% | / | 6%
CSc1nnc(Cn2c(=O)sc3ccccc32)n1CCc1ccccc1 | 1% | 21µM* | 8% | ? | 6 | -27%
CSc1ccccc1NC(=O)CN(C)Cc1c(O)ccc2ccccc12 | -7% | 11µM* | -8% | 0% | -18 | ?
COC(=O)c1scc(-c2ccc(C)cc2)c1S(=O)(=O)N1CCN(c2ccc(OC)cc2)CC1 | 2% | / | / | / | / | 15%
Cc1cc2oc3c(c(=O)c2cc1C)C(c1ccc(C(C)C)cc1)N(c1nc(C)c(C)s1)C3=O (stereo unspecified) | 1% | / | / | / | / | 4%
CCOc1ccccc1CNc1ccc(O)cc1 | -4% | ? | -3% | -3% | ? | 40µM*
COC(=O)NC(=S)Nc1ccc(Oc2ccc(Cl)cc2)c(Cl)c1 | 0% | -10% | -1% | 7% | / | 5%
O=C1/C(=C/c2ccc(O)c(O)c2)Oc2cc(O)ccc21 | -16% | 25% | ? | ? | -64* | -11%
Oc1c(Cl)cc(CN2CCOCC2)c2cccnc12 | -3% | ? | -16% | 4% | -6 | ?
NS(=O)(=O)c1ccc(NC(=O)CSC2CCCCC2)cc1 | 11% | 30µM* | 6% | -2% | -14 | ?
Cc1c(C(=O)OCc2ccccc2)[nH]c2c1C(=O)CC(c1ccco1)C2 (stereo unspecified) | -16% | ? | -15% | -6% | -51* | -27%
SMILES | KAT2A inh | PLK1 PBD block | Rango release inh | Rango complex inh | PI5P4K alpha inh | VDR inhibitor
Cc1ccc(NC(=O)c2nc(S(=O)(=O)Cc3ccccc3C)ncc2Cl)cc1C | -7% | 27µM* | -16% | 0% | 2 | ?
O=C(CSc1nc(-c2ccc(Cl)cc2)nc2c1Cc1ccccc1O2)N1CCCCC1 | -8% | / | / | / | / | -12%
CCOc1ccc(CCNC(=O)CCCc2nnc3n(CC)c(=O)c4sccc4n23)cc1OCC | -7% | / | / | / | / | 1%
C[C@@H]1CN([C@@H](C)CO)C(=O)CCCn2nncc2CO[C@H]1CN(C)C(=O)Nc1ccc2c(c1)OCO2 | / | 7% | / | / | 2 | /
CC(C)CC(C(=O)O)N1C(=O)C2C3CC(C2C1=O)C1C(c2ccccc2)c2sc(=O)[nH]c2SC31 (stereo unspecified) | 0% | 17µM* | ? | ? | -3 | ?
Cc1ccc(-c2cc(C(=O)N3CCN(c4ccc(F)cc4)CC3)c3ccccc3n2)o1 | -6% | -27% | 6% | 0% | ? | 0%
CCc1ccc(Oc2c(C(F)(F)F)oc3c(CN4CCC(C)CC4)c(O)ccc3c2=O)cc1 | -4% | / | / | / | / | -6%
CC(C)(C)c1ccc(-c2nc(SCC(=O)Nc3ccc(Cl)cc3)[nH]c(=O)c2C#N)cc1 | 35µM* | / | / | / | / | 2%
Cc1ccc(NC(=O)C2CCN(c3nc4ccccc4[nH]3)CC2)c(C)c1 | -14% | / | / | / | / | 4%
O=[N+]([O-])c1cc(-c2ccc(/C=N\n3cnnc3)o2)cc([N+](=O)[O-])c1 | 1% | -15% | -9% | 2% | -59* | -6%
O=C(CCN1CCOCC1)c1ccccc1 | 0% | ? | -11% | 4% | / | -53%
Cc1ccc(C)c(-n2sc3ccc(F)cc3c2=O)c1 | 3.5µM* | 2.1µM* | 1% | 0% | -85* | 20µM*
COc1ccc(N2CCN(C(=O)c3cn(Cc4ccccc4)nc3-c3cccnc3)CC2)cc1 | 4% | -9% | 38% | 7% | 0 | 2%
O=C(COC(=O)CSc1ccc([N+](=O)[O-])cc1)NCCCc1ccccc1 | -7% | 8.4µM* | 0% | 0% | ? | 71µM*
CCCc1cc(=O)[nH]c(Nc2ccc(C)c(O)c2)n1 | -2% | / | / | / | / | -2%
O=C(Cn1nnc2ccccc21)OCc1ccccc1 | -8% | -3% | 6% | 2% | -9 | ?
CC[C@H](C)[C@@H](NC(=O)O[C@H]1C(=O)c2ccc(OC)cc2O[C@@H]1c1ccc2c(c1)OCO2)C(=O)OC | / | / | / | / | / | 3%
COC(=O)c1cc(COc2ccc3oc(C)c(C(=O)OC)c3c2)c(C)o1 | -13% | -8% | -16% | -2% | / | -3%
Cc1ccc2cc(C)c(Sc3nnnn3-c3ccccc3)nc2c1 | -1% | -7% | -2% | 0% | 1 | 3%
O=C(CSc1ccsc1[N+](=O)[O-])Nc1cccc(F)c1 | -19% | ? | 31% | -3% | -77* | -9%
COc1ccc(C2NC(=O)CCC2[N+](=O)[O-])cc1 (stereo unspecified) | -2% | -12% | -10% | 4% | 8 | 4%
O=C(C(=O)N1CCN(c2ccccc2F)CC1)c1cn(CC(=O)N2CCOCC2)c2ccccc12 | -3% | 24µM* | -8% | 0% | -9 | ?
O=C(CSc1ncc(-c2ccccc2)nn1)NCc1ccco1 | -2% | -13% | 1% | 0% | / | 3%
CCOC(=O)c1sc(N2C(=O)c3oc4cc(C)c(C)cc4c(=O)c3C2c2ccc(C)cc2)nc1C (stereo unspecified) | 7% | / | / | / | / | 3%
